Bioassay records as filed in PubChem.
Compounds with a hit are over-represented: about 3.6% of the library has one in this group of screens.
Anthrax LF prot – Bacillus anthracis LF protease inhibitors, primary screen, biochemical, multiplex microsphere, MLPCN library | actives 0.12% (n = 360,000) | multiplex microsphere protease cleavage assay | inhibition, % at 10 µM; note: plate controls were buffer without enzyme for full effect and enzyme alone for no effect
MazEF act – activators of E. coli MazEF toxin-antitoxin RNase, primary screen, biochemical, fluorescence, uHTS | FAM/BHQ RNA-DNA oligo cleavage fluorescence, 5 h | activation, % at 20 µM | actives 0.32% (n = 350,000) | AID 504720, 2011; in the data active = activation above about 50%
Target sequence (P0AE70 whole entry, looked up): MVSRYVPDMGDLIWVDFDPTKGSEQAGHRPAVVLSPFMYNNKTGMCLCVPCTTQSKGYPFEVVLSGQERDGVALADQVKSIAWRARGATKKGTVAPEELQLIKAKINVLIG
BoNT-F LC inh – BoNT/F light chain protease inhibitors, primary screen, biochemical, flow cytometry, MLPCN library | inhibition, % at 10 µM | AID 588497, 2011 | Multiplex microsphere protease cleavage assay | actives 0.22% (n = 360,000) | Botulinum neurotoxin type F light chain protease (Clostridium botulinum); in the data active = inhibition above about 35%, passing the limit was not always enough; inconclusive = no clear call, values can overlap the other calls; note: plate controls were buffer without enzyme for full effect and enzyme alone for no effect
Bead autofluor – compound fluorescence in toxin protease inhibitor counterscreen. compound autofluorescence counterscreen, microsphere flow cytometry; stronger effect = higher value. fluorescence intensity (concentration not given with the values). actives 3.1% (n = 360,000). AID 624483; in the data active = fluorescence intensity above about 16000; inconclusive = no clear call, values can overlap the other calls
BoNT A protease – BoNT/A light chain protease inhibitors, primary screen, biochemical, flow cytometry, MLPCN library; Botulinum neurotoxin type A light chain protease (Clostridium botulinum A str. ATCC 3502); multiplex microsphere protease substrate cleavage; inhibition, % at 10 µM; actives 0.17% (n = 360,000); AID 588499, 2011; note: plate controls were buffer without enzyme for full effect and enzyme alone for no effect
* hit, by the source's call; ? = inconclusive; . = not tested or not shown. Cut-off read from the data, not from the text of the source, unless noted: active = inhibition above about 30%; inconclusive = no clear call, values can overlap the other calls; inactive = below that.

SMILES | Anthrax LF prot | MazEF act | BoNT-F LC inh | Bead autofluor | BoNT A protease
Cc1ccc(-c2noc(CCCC(=O)N3CCOCC3)n2)cc1 | -1.3 | 2.1 | 5.1 | 20543* | 4.1
O=c1c2cc(N3CCOCC3)ccc2[nH]c(=S)n1CCCN1CCCC1 | -0.3 | 1.6 | -0.7 | 10120 | 0.8
COc1cccc(-c2nnc(SCc3nc4ccccc4[nH]3)n2N)c1 | 0.1 | 3.5 | -10.2 | 2716 | -1.5
Cc1cc(/C=N/NC(=O)c2cccs2)c(C)n1-c1ccccc1 | -4.2 | 1.3 | -19.8 | 4249 | -0.2
CC(C)Oc1ccc(OCCNC2CCCC2)cc1 | 0.1 | 7.7 | 1.3 | 20103* | 1.7
O=C1CC(C(=O)N(c2cccc(F)c2)C(C(=O)NC2CCCC2)c2ccccn2)CS1 (stereo not given) | -4.1 | -1.8 | -5.6 | 11376 | 0.3
COc1ccc(-n2cnnc2SCC(=O)N(C)C2CCS(=O)(=O)C2)cc1 (stereo not given) | -2.5 | 1.9 | -2.8 | 23013* | -0.5
O=C(CCCN1C(=O)c2ccccc2C1=O)NCc1cccnc1 | -4.2 | 3.0 | -2.6 | 22861* | -0.8
COc1ccc(NC(=O)c2cc(-c3cccnc3)nc3c(C)c(C)ccc23)c(OC)c1 | -0.1 | -10.4 | 9.4 | 17562* | 9.2
CCOc1nc(Nc2cc(Cl)ccc2OC)nc(OCC)n1 | -5.1 | -7.9 | -3.7 | 2470 | -0.6
CC(=O)NCCn1c(SCC(=O)c2ccccc2)nc2ccccc2c1=O | -0.3 | -15.7 | -4.6 | 23027* | -2.3
COc1cccc(CNCCNC(=O)c2nonc2N)c1 | -2.6 | -0.2 | -9.1 | 24154* | -5.2
O=S(=O)(c1cccc(Cn2nnc(-c3ccccc3)n2)c1)N1CCOCC1 | 1.3 | -4.5 | 7.7 | 4905 | 2.0
O=C(CSc1nc2ccc([N+](=O)[O-])cc2[nH]1)NCCc1ccccc1 | -2.1 | 2.0 | 3.2 | 20820* | 6.1
Cc1cccc(CN2CCN(C(C)C(=O)NC(C)c3ccccc3)CC2)c1 (stereo not given) | -4.6 | -0.5 | 6.0 | 4987 | 4.3
CN(C)CCOCCP(=O)(c1ccccc1)c1ccccc1 | 1.6 | 5.8 | 4.3 | 23350* | 1.3
CCn1c(SCC(=O)Nc2nc3ccc(OC)cc3s2)nc2c1c(=O)n(C)c(=O)n2C | -5.0 | -10.4 | 4.3 | 21795* | 4.6
Cc1ccc2nc(-c3ccc(Cl)cc3)c(Cc3ccccn3)n2c1 | -1.2 | . | 1.7 | 4946 | 0.8
CC(C)C(=O)NC(=S)/C=C1/N(C)c2ccccc2C1(C)C | 6.2 | -6.3 | 2.4 | 7433 | 8.5
CC(C)CCNC(=O)C1CCN(c2nc3ccccc3o2)CC1 | -7.0 | -1.5 | -2.8 | 16365* | -1.5
O=C(Nc1cc(C(F)(F)F)ccc1-n1cncn1)c1ccc(Br)cc1 | -0.6 | 2.0 | 0.2 | 24053* | -0.2
CC(=O)c1cccc(NCC(=O)Nc2cc(S(=O)(=O)N3CCCCC3)ccc2C)c1 | -14.2 | 5.2 | -67.8 | ? | -45.0
O=C(NC1CCCCC1)N1CCCCCC1 | -1.8 | -9.6 | 1.8 | 7826 | 0.7
Cc1ccc(S(=O)(=O)N2CCCC(C(=O)NCCC3=CCCCC3)C2)cc1 (stereo not given) | -1.1 | -3.6 | -1.6 | 21132* | -1.3
O=C(COC(=O)c1nc(Cl)ccc1Cl)Nc1cccc(S(=O)(=O)N2CCOCC2)c1 | 1.4 | -0.5 | -8.8 | 3856 | -0.4
SMILES | Anthrax LF prot | MazEF act | BoNT-F LC inh | Bead autofluor | BoNT A protease
COc1cccc(C(=O)Nn2cnnc2)c1OC | -1.0 | 2.3 | ? | 3798 | -0.3
O=C(O)c1ccccc1C(=O)Nc1ccc(Nc2ccccc2)cc1 | -8.3 | -7.3 | -31.1 | 3663 | 0.1
C=CCN1C(=O)S/C(=C\c2ccc(N3CCOCC3)cc2C)C1=O | -0.5 | 103.4* | -0.8 | 7105 | 0.5
COc1ccc(OC)c(NC(=O)Cc2coc3cc(C)cc(C)c23)c1 | -4.0 | 0.7 | -0.6 | 22476* | ?
Cc1ccc(SCc2[nH]nc3c2C(c2ccco2)C(C#N)=C(N)O3)cc1 (stereo not given) | 0.6 | -3.8 | -9.2 | 7792 | 0.4
CCC(OC(=O)CCc1nc2ccccc2[nH]c1=O)C(=O)c1ccccc1 (stereo not given) | -4.0 | 4.1 | -7.8 | 17407* | -2.7
O=C1CN(C(=O)COC(=O)c2oc3ccccc3c2COc2ccccc2)c2ccccc2N1 | -2.4 | -8.8 | -4.5 | 22869* | -1.1
CCOc1ccc(CCNc2nc3c(c(=O)n(C)c(=O)n3C)n2CC)cc1OCC | 0.6 | 1.0 | -2.4 | 16756* | ?
O=C(CN1CCN(c2ccccc2)CC1)Nc1c(C(=O)C2CC2)oc2ccccc12 | -3.7 | -16.0 | 0.8 | 20951* | ?
Nn1c(SCc2nc3ccccc3[nH]2)nnc1-c1cccnc1 | -2.2 | 1.0 | -0.1 | 22326* | 0.1
COc1cccc(NC(=O)n2ncc3c(C)cccc32)c1 | -10.6 | 9.8 | 24.4 | 3485 | -1.1
COC(=O)c1ccc(Cl)c(NC(=O)NC2CCCCC2)c1 | -3.2 | -3.0 | -4.4 | 2995 | 0.2
Cc1cccc(NC(=S)N2N=CCC2c2ccccc2)c1 (stereo not given) | -0.9 | -2.2 | -4.9 | 17190* | -2.2
CC(C(=O)NC(N)=O)N1C(=O)NC(c2ccccc2)(c2ccccc2)C1=O (stereo not given) | -0.3 | 4.8 | 1.9 | 5561 | -0.4
COc1ccc(CCNC(=O)CN2C(=O)COc3ccc(S(=O)(=O)N4CCOCC4)cc32)cc1OC | 1.9 | 11.2 | 5.0 | 5026 | -0.2
Cc1ccc2c(c1)N(C(C)C(=O)NCCc1ccccc1)C(=O)CO2 (stereo not given) | -1.1 | -5.5 | -2.9 | 20536* | ?
COc1cnc(-c2ccccn2)nc1Sc1c(Cl)cccc1Cl | -4.7 | 2.9 | 4.8 | 14862 | 2.6
C=C(C)c1nc(Oc2ccccc2)nc(Oc2ccccc2)n1 | 1.5 | 2.8 | -3.6 | 4293 | 0.1
Cc1cc(C)n2nc(S(=O)(=O)NCCc3ccccc3)nc2n1 | -0.5 | 1.3 | 0.3 | 4341 | 0.4
CC(C)Cn1c(N)c(C(=O)COC(=O)c2nccnc2N)c(=O)n(C)c1=O | -2.0 | -4.6 | 13.4 | 3842 | 2.1
COc1cc(OC)cc(OC(=O)c2ccc3c(=O)n4c(nc3c2)CCC4)c1 | 0.0 | 6.2 | 3.7 | 5710 | 0.2
O=C(COC(=O)c1ccccc1SCC(=O)N1CCCC1)NCc1ccc(F)cc1 | -2.3 | -5.7 | 7.8 | 3832 | 0.6
C=CCn1c(CCNC(=O)c2ccccc2F)nnc1SCc1nc2ccccc2c(=O)[nH]1 | -1.8 | -2.6 | -4.1 | 24056* | -2.6
CCn1nc(C)c([N+](=O)[O-])c1C(=O)NNC(=O)c1ccc(Cl)cc1 | -3.9 | 3.3 | ? | 3193 | ?
O=C(CSc1nc(Cc2ccccc2)nc2ccccc12)c1ccc2c(c1)OCCO2 | -0.3 | -14.1 | -1.0 | 4036 | 1.0
Cc1ccnc(N/C=C(\C#N)c2nc(-c3cccc(Br)c3)cs2)c1 | 39.4* | -217.1 | 38.7* | 8599 | 55.7*
